Giardia killer = kills Giardia lamblia. Giardia lamblia trophozoite viability. activity change, % at 7.66 µM, hits read low. actives 0.15% (n = 340,000); in the data active means activity change below about -80%; inconclusive means between about -30% and that limit;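 further: parasites exposed to compound for two days anaerobically before the ATP read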
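Each well holds 100 Giardia trophozoites and compound. After two days (48 hrs) at 37 deg C in anaerobic conditions, ATP is quantified by luminescence.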
DT40 TDP1 no CPT = qHTS for Inhibitors of human tyrosyl-DNA phosphodiesterase 1 (TDP1): qHTS in cells in absence of CPT. Potency, µM (top dose mostly 46.2 µM), for inactives: top-dose activity change, negative = growth inhibition, actives largely listed as inhibitors. DT40 Tdp1-/- hTDP1 cells, no CPT, ATP luminescence, 48 h. AID 686978, 2013. actives 15% (n = 420,000); further: potency means the concentration at half of the fitted maximal effect; nearly all actives have a fitted effect of over 55% in size
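Stably hTDP1-transfected Tdp1-null chicken DT40 cells were treated with library compounds minus camptothecin and grown for at least 48 hr at 37 °C, after which cellular ATP was quantified by luminescence.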
IL-1B inflam inh = inflammasome signaling inhibition, IL-1 beta readout | THP-1 LPS/ATP IL-1B secretion, AlphaLISA, 16 h; hits give low values | activity change, % at 57.5 µM | actives 4.7% (n = 360,000); in the data active means activity change below about -50%; inconclusive means mostly about -30% to -49%
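THP-1 cells pretreated 1 hr with compounds (up to 57.5 uM final), then stimulated with LPS (250 ng/mL final) plus ATP (1.25 mM final); secreted IL-1B measured by AlphaLISA after 16 hr, decreased signal indicating inhibition.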
TDP1 inh = blocks human tyrosyl-DNA phosphodiesterase 1; Q9NUW8; recombinant TDP1, AlphaScreen DNA substrate cleavage; Potency, µM (series often up to 130 µM), for the others: at the highest dose activity change, negative = inhibition, usual class: inhibitors; actives 0.28% (n = 350,000); AID 485290; further: potency means the concentration at half of the fitted maximal effect; nearly all actives have a fitted effect of over 40% in size
Target sequence (Q9NUW8 whole entry, looked up): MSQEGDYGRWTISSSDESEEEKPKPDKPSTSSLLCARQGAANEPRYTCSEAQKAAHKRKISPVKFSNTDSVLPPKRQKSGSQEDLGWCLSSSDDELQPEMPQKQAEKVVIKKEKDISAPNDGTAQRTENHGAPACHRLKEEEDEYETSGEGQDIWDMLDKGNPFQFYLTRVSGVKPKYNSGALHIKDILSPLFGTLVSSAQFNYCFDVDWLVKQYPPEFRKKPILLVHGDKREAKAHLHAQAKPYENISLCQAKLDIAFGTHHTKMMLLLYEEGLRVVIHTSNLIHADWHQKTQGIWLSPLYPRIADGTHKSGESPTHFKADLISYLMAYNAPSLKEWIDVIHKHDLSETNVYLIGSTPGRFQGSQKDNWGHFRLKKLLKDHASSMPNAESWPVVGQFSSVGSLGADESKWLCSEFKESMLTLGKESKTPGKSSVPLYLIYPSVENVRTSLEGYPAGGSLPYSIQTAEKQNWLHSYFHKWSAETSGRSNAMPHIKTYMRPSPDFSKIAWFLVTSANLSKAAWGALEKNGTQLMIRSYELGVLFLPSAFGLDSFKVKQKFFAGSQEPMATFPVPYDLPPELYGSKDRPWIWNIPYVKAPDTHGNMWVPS
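Here, a 5' biotin and 3' phosphotyrosine-FITC DNA oligonucleotide reports Tdp1 activity: intact substrate bridges AlphaScreen beads, while cleavage leaves a 3' phosphate and drops signal. All incubations at room temperature.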
ELG1 repair inh = inhibitors of ELG1-dependent DNA repair in HEK293T cells; HEK293T ELG1-luciferase reporter, luminescence, 16 h; DNA damage induced by 5-fluorouridine; Potency, µM (titrated, usually from 46.1 µM), for inactives: top-dose activity change, negative = inhibition, most hits filed as inhibitors; actives 2.3% (n = 330,000); AID 504467; further: potency means the concentration at half of the fitted maximal effect; nearly all actives have a fitted effect of over 55% in size
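Quantitative HTS, concentration-response format. 2,000 cells/well co-treated with 5-fluorouridine and compound, 16 hr in 5% CO2 at 37 °C; ONE-Glo luminescence read after 30 min.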
TDP1 cell CPT = DT40-hTDP1 cell growth loss with CPT | chicken DT40 Tdp1-/-;hTDP1 cells + 20 nM CPT, ATP luminescence, 48 h | Potency, µM (highest dose often 46.2 µM), for inactives: at the highest dose activity change, negative = growth inhibition, most hits filed as inhibitors | actives 12% (n = 420,000) | AID 686979; further: potency means the concentration at half of the fitted maximal effect; nearly all actives have a fitted effect of over 55% in size
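Chicken DT40 Tdp1-/- cells complemented with human TDP1, 400 cells/well, exposed to compounds plus 20 nM camptothecin for at least 48 h at 37 C; viability read as ATP content by CellTiter-Glo luminescence.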
Numbers without * were called inactive; ? = inconclusive; nt = not tested or not shown; [ ] = remark or other dose. In the library only some 19% were active in any assay of this set; here they are far more common. Unless noted, the call rests on the fitted dose curve; in most records, active means well fitted curve in the direction sought with a large enough effect; inconclusive means small, poorly fitted or top-dose-only effect, or another doubt; inactive means no such curve, though single readings can be large; an effect the other way counts as inactive or inconclusive. On the % scale 0 is the no-effect control and ±100 the full control effect.

SMILES	Giardia killer	DT40 TDP1 no CPT	IL-1B inflam inh	TDP1 inh	ELG1 repair inh	TDP1 cell CPT
COCCn1c2nc(=O)n(-c3ccccc3)c(=O)c-2nc2ccccc21	nt	12µM*	68	nt	nt	?
CC[C@H](C)[C@H](NC(=O)[C@H](Cc1ccc(O)cc1)NC(=O)[C@H](Cc1cnc[nH]1)NC(=O)[C@H](CCCNC(=N)N)NC(=O)[C@H](CC(C)C)NC(=O)[C@H](C)NC(=O)[C@H](CO)NC(=O)[C@H](Cc1ccc(O)cc1)NC(=O)[C@H](Cc1ccc(O)cc1)NC(=O)[C@H](CCCNC(=N)N)NC(=O)[C@H](C)NC(=O)[C@H](CC(C)C)NC(=O)[C@H](CC(=O)O)NC(=O)[C@H](CCC(=O)O)NC(=O)[C@H](C)NC(=O)[C@@H]1CCCN1C(=O)[C@H](C)NC(=O)[C@H](CC(=O)O)NC(=O)[C@H](CCC(=O)O)NC(=O)CNC(=O)[C@@H]1CCCN1C(=O)[C@H](CC(N)=O)NC(=O)[C@H](CC(=O)O)NC(=O)[C@@H]1CCCN1C(=O)[C@H](CCCCN)NC(=O)[C@H](CO)NC(=O)[C@@H]1CCCN1C(=O)[C@@H](N)Cc1ccc(O)cc1)C(=O)N[C@@H](CC(N)=O)C(=O)N[C@@H](CC(C)C)C(=O)N[C@@H](CC(C)C)C(=O)N[C@H](C(=O)N[C@@H](CCCNC(=N)N)C(=O)N1CCC[C@H]1C(=O)N[C@@H](CCCNC(=N)N)C(=O)N[C@@H](Cc1ccc(O)cc1)C(N)=O)[C@@H](C)O	nt	nt	nt	13%	nt	nt
Cc1ccc(C2(c3noc(CN(C)Cc4cccnc4)n3)CCCC2)cc1	?	?	3	1%	8%	?
COc1ccccc1NS(=O)(=O)c1ccc(N/N=C/C=C/c2ccccc2[N+](=O)[O-])c([N+](=O)[O-])c1	7	?	3	4%	-8%	-11%
CC[C@@H]1C/C=C\Cc2ccccc2[C@H](C(=O)C[C@@H](O)CC(C)=O)OC1=O	-15	?	61	0%	-7%	13µM*
CN(C)c1ccc(NC(=O)c2sc(SCC(=O)Nc3ccc(Br)cc3)nc2N)cc1	-24	7%	-5	5%	6%	-10%
COc1ccc(C)cc1NC(=O)c1oc2ccc(S(=O)(=O)N3CCCCC3)cc2c1C	nt	-9%	nt	5%	nt	-4%
CC(Cc1ccccc1)NC(=O)/C=C/c1ccc([N+](=O)[O-])cc1 (stereo not given)	4	18µM*	-23	5%	-18%	26µM*
CC1CCN(c2cc3c(cc2F)c(=O)c(S(=O)(=O)c2ccc(Cl)cc2)cn3C)CC1	nt	?	nt	1%	nt	?
CCOC(=O)c1sc2nc(-c3cccnc3)ccc2c1N	?	-22%	0	-4%	?	-3%
Cc1ccc(-n2cc3c(-c4cccc(Br)c4)nnc(C)c3n2)cc1	15	?	-23	5%	-13%	26µM*
CCOc1cccc(-c2nnc3sc(C4CCCCC4)nn23)c1	16	?	?	3%	21µM*	?
CCN(CCCNC(=O)c1cc2c(=O)n(C)c3ccccc3c2s1)Cc1ccccc1	nt	21µM*	nt	-2%	nt	15µM*
CCCN(C(=O)CSc1nnnn1-c1ccccc1OC)C1CCS(=O)(=O)C1 (stereo not given)	8	-3%	-13	0%	2%	6%
Cc1ccc(N2CCN(C3=NC(=O)C(Cc4ccccc4)S3)CC2)cc1 (stereo not given)	4	23µM*	4	4%	-18%	29µM*
Cc1nn(Cc2ccc(Cl)c(Cl)c2)c(C)c1NC(=O)c1cc(-c2ccc3c(c2)OCO3)on1	-14	21µM*	-13	1%	?	18µM*
COc1ccc(-c2cc(C(=O)NC(C)c3ccccn3)c3ccccc3n2)cc1OC (stereo not given)	-28	21µM*	-15	-1%	16µM*	23µM*
CN(C)CCCN(C(=O)c1ccc(S(=O)(=O)N2CCCC2)cc1)c1nc2ccc(Br)cc2s1	6	21µM*	-52*	7%	4%	23µM*
Cc1c(Cl)cccc1NC(=O)CCn1c(=O)c2cccn2c2ccccc21	nt	16µM*	nt	0%	nt	?
CC(C)C[C@H](NC(=O)c1nc[nH]c1C(=O)NCC(=O)OC(C)(C)C)C(=O)OCc1ccccc1	20	?	32	7%	-3%	?
CC(C)(C)n1nnnc1C(c1ccc(C(F)(F)F)cc1)N(Cc1ccccc1)Cc1ccco1 (stereo not given)	-3	?	-12	0%	-9%	21µM*
C/C(=N\Nc1cc(N2CCOCC2)ncn1)c1cccc([N+](=O)[O-])c1	-21	16µM*	-21	-1%	-13%	?
CCn1c(=O)cc(OCC(=O)N(C)c2ccc(OC)cc2)c2ccccc21	nt	?	nt	3%	nt	?
COc1ccc(Nc2nc3c(S(=O)(=O)c4ccccc4)nnn3c3ccc(Cl)cc23)c(OC)c1	nt	-8%	nt	0%	nt	-16%
O=C(COC(=O)/C=C/c1ccccc1[N+](=O)[O-])NC1CCS(=O)(=O)C1 (stereo not given)	-27	2%	-11	-4%	2%	10%
SMILES	Giardia killer	DT40 TDP1 no CPT	IL-1B inflam inh	TDP1 inh	ELG1 repair inh	TDP1 cell CPT
O=c1c2ccccc2nc(-c2ccc(Cl)cc2)n1CCCOc1ccccc1F	nt	-1%	nt	nt	nt	-4%
COCCN(CCOC)C(=O)COC(=O)c1cc([N+](=O)[O-])ccc1Cl	0	-1%	?	4%	5%	4%
S=C(NCC1CCCO1)N1CCN(c2nc(-c3ccccc3)cs2)CC1 (stereo not given)	-23	?	-58*	0%	23µM*	?
COc1ccc(-c2nc(N3CCN(S(=O)(=O)c4ccc(C)cc4)CC3)c3ccccc3n2)cc1	17	nt	nt	3%	nt	nt
CC(=O)Nc1ccc(S(=O)(=O)NNc2ccc([N+](=O)[O-])cc2)cc1	18	?	-7	nt	-16%	?
Cc1cc(OCc2cccc(Cl)c2)c(C)cc1CN1CCOCC1	-10	?	-1	-8%	?	18µM*
COCCOC(=O)c1c(C)oc2ccc(NS(=O)(=O)c3ccc(C(=O)O)cc3)cc12	-6	-27%	0	-11%	-2%	-2%
Cc1ccc2nc(NC(=O)c3nc(SCc4ccccc4C)ncc3Cl)sc2c1	nt	16µM*	nt	5%	nt	-29%
Cc1cc(/C=N\NC(=O)c2cccs2)c(C)n1-c1ccc2ncccc2c1	18	10µM*	-17	9%	?	13µM*
COc1ccc(-c2ocnc2C(=O)N2CCN(C(c3ccccc3)c3ccccc3)CC2)cc1	3	?	2	4%	?	?
COc1cccc(C2c3[nH]c4ccccc4c3C[C@H]3C(=O)N(c4ccccc4C(=O)NCCCN4CCOCC4)C(=O)N23)c1 (stereo not given in full)	17	13µM*	28	nt	?	12µM*
C#CCN(C[C@@H]1[C@@H](OC(=O)NCc2ccc(OC)c(OC)c2)[C@@H](OC(=O)NCc2ccc(OC)c(OC)c2)CN(C(=O)OC(C)C)N1C(=O)OC(C)C)S(=O)(=O)c1ccc(C)cc1	nt	9.2µM*	?	nt	nt	12µM*
COc1cccc(-c2nnc(NC(=O)c3cccc(F)c3)o2)c1	-1	3.3µM*	33	nt	12%	3.3µM*
CC(C)Cn1c(-c2ccc(S(=O)(=O)N3CCCC3)cc2)csc1=Nc1ccccc1	nt	3.3µM*	nt	10%	nt	5.8µM*
COC(=O)c1[nH]c2c(c1C)C(=O)CC(c1cc(OC)c(OC)c(OC)c1)C2 (stereo not given)	-4	12µM*	33	nt	-18%	23µM*
c1ccc(-c2ncnc3cc4n(c23)CCC4)cc1	10	?	25	7%[56.1 µM]	?	-5%
COc1cccc(CCNC(=O)c2ccc(OC)c(OC3CCN(C(C)C)CC3)c2)c1	12	1%	-10	0%	16%	1%
